This is an account of results in the supplement of paper PMC12808144.

Unmarked numbers belong to inactive results.

One test concerns NHEM-hTERT. As to the kind of experiment: cell viability relative to DMSO control (fraction of DMSO control); higher = less cytotoxic, active = 0.5 or less. To be noted: 1 µM; 120 h. The procedure, abridged:
(§1)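 For 120 h, duplicate wells of 384-well plates held 1 µM of each of 315 approved anti-cancer drugs (TargetMol), spotted acoustically before cells were added in 40 µl per well. Immortalized NHEM-hTERT melanocytes were seeded at 2500/well, and patient-derived Mel-DCC-11 plus its resistant subline Mel-DCC-11-R at 1500/well. The subline was run both without and with 8 µM of its selecting drug, and ATPlite 1step luminescence was read. Viability was normalised to vehicle-treated wells and averaged over the two replicates.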

Another test has as its system Mel-DCC-11-R. As to the kind of experiment: cell viability relative to DMSO control (fraction of DMSO control); higher = less cytotoxic, active = 0.8 or less. To be noted: 1 µM, 120 h. Summed up:
as §1

With `S=P(N1CC1)(N1CC1)N1CC1` [Triethylenethiophosphoramide], the cell viability is 0.98 in the test with NHEM-hTERT, 0.91 with Mel-DCC-11-R (vemurafenib co-treatment 0 µM) and 0.932 with Mel-DCC-11-R (vemurafenib co-treatment 8 µM).

Consider `CC(C)C[C@H](NC(=O)[C@@H](O)[C@H](N)Cc1ccccc1)C(=O)O` [Ubenimex], for which the cell viability in the test on NHEM-hTERT is 0.944.

With `Nc1nc([O-])c2c(CCc3ccc(C(=O)N[C@@H](CCC(=O)[O-])C(=O)[O-])cc3)c[nH]c2n1.[Na+].[Na+]` [Pemetrexed disodium], the figures for the cell viability in the test with NHEM-hTERT, in the test on Mel-DCC-11-R (vemurafenib co-treatment 0 µM) and in the test with Mel-DCC-11-R (vemurafenib co-treatment 8 µM) were 1.05, 0.818 and 0.881, respectively.

Consider `O=C1c2c(O)ccc(O)c2C(=O)c2c(NCCNCCO)ccc(NCCNCCO)c21` [Mitoxantrone], for which the cell viability with NHEM-hTERT was 0.695; in the test with Mel-DCC-11-R (vemurafenib co-treatment 0 µM) it was 1.26; with Mel-DCC-11-R (vemurafenib co-treatment 8 µM), 0.574 (active).

With `Cc1ccc(NC(=O)c2ccc(CN3CCN(C)CC3)cc2)cc1Nc1nccc(-c2cccnc2)n1` [Imatinib], the cell viability was 1.24 with NHEM-hTERT, 0.978 in the test on Mel-DCC-11-R (vemurafenib co-treatment 0 µM) and 1.1 in the test on Mel-DCC-11-R (vemurafenib co-treatment 8 µM).

For the compound `CC(C)(O)CNc1nc(Nc2ccnc(C(F)(F)F)c2)nc(-c2cccc(C(F)(F)F)n2)n1` [Enasidenib], the cell viability in the test with NHEM-hTERT was 1.09.

As to `Nc1ccn([C@@H]2O[C@H](CO)[C@@H](O)[C@@H]2O)c(=O)n1` [Cytarabine], in the test on NHEM-hTERT, the cell viability was 0.886.

With `Nc1ncnc2c1ncn2[C@@H]1O[C@H](CO)[C@@H](O)[C@@H]1O` [Vidarabine], the values for the cell viability with NHEM-hTERT, in the test with Mel-DCC-11-R (vemurafenib co-treatment 0 µM) and with Mel-DCC-11-R (vemurafenib co-treatment 8 µM) were 1.02, 1.11 and 1.1, respectively.
